Pf Dd2 growth – qHTS Primary assay for Inhibitors of Plasmodium falciparum Dd2 growth in vitro; P. falciparum Dd2 growth, SYBR Green, 72 h; Potency, µM (titrated, usually from 28.9 µM), actives largely listed as inhibitors; 4.3% of 120,000 active; AID 1347417, 2020; active means well fitted inhibition curve with a large enough effect; further: nearly all actives have a fitted effect of over 65% in size
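Infected erythrocytes (Dd2, 0.3% parasitemia, 2.5% hematocrit final) are added to compound in RPMI-1640/Albumax II medium, grown 72 h at 37C in low oxygen, then lysed with saponin/Triton-X containing SYBR Green and read by fluorescence.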
A number is an active result; - = inactive; [ ] = another dose, or the depositor's remark. Only a selection was taken, and hits are over-represented in it overall.

SMILES | Pf Dd2 growth
CCCn1c2ccccc2c2cnn(CC(=O)NC(C)CC)c(=O)c21 (stereo not given) | -
Cc1cccc(C)c1NC(=O)CSc1ncc2c(n1)-c1ccc(Cl)cc1N(Cc1ccccc1)S2(=O)=O | 11µM
COc1cccc(S(=O)(=O)N2CCC3(CC2)CC(CC(=O)NC2CC2)CCO3)c1 (stereo not given) | -
O=C(O)c1ccc(NCc2nc3c(n2Cc2ccccc2)C(=O)N(CC2CCOCC2)CCN3)cc1 | -
CCOCc1nc(C2CCCN(C(=O)c3cccs3)C2)no1 (stereo not given) | -
C=CCNc1ncnc2c1CCN(C(=O)COCC1CCCO1)CC2 (stereo not given) | -
O=C(NCCc1ccc(Cl)cc1)c1nc(-c2ccc(Cl)cc2Cl)c2cnccn12 | 4.5µM
O=C(Nc1ccc(Cl)cc1)c1cc(S(=O)(=O)N2CCc3ccccc32)ccc1F | -
CCS(=O)(=O)N1CC[C@H]2C(=O)NCCCCCCN(Cc3ccncc3)[C@@H]2C1 | -
FC(F)Oc1ccccc1CN1CCCC(Nc2ccccc2)C1 (stereo not given) | -
COc1ccc2[nH]c(C(=O)N3CCn4nc(CO)cc4C3)c(C)c2c1 | -
O=C1Nc2ccccc2CC12CCN(Cc1cccnc1)CC2 | -
O=C(NCC1CCCCC1)N[C@H](C1CCNCC1)C1CC(O)C1 (stereo not given in full) | -
COc1ccc(CC(=O)Nc2ccc3ncnc(N4CCCCC4)c3c2)c(Cl)c1 | -
O=C(c1cccnc1)N1CCC2(CC1)CN(Cc1ccccc1)CC2CO (stereo not given) | -
CCCN(CCC)CCCNC(=O)c1cc2c(=O)[nH]c3ccccc3c2n1C | -
Cc1ccc(-n2c(=O)c3cccnc3n2CC(=O)NCc2ccc(Cl)cc2)cc1 | -
Fc1ccc(-c2cnc([C@@H]3COCCN3Cc3cccnc3)[nH]2)cc1 | -
COc1ccc(N2CCN(C(=O)c3cc(S(=O)(=O)N4CCCCCC4)cn3C)CC2)cc1 | -
O=C(Nc1ccccc1)N1CCC2(CC1)C(=O)NCN2Cc1ccc(Cl)cc1 | 3.16µM
Cc1cccc(CC(=O)Nc2c(C(=O)Nc3cccc(F)c3)oc3ccccc23)c1 | -
Cc1ccc(S(=O)(=O)N(CC(O)Cn2c3ccccc3c3ccccc32)c2cccc(C(N)=O)c2)cc1 (stereo not given) | 10µM
COc1ccc(CN2CCC(O)(c3csc(CN4CCN(C)CC4)n3)CC2)cc1 | -
CCCSc1ncc(Cl)c(C(=O)Nc2ccc(OC)cc2OC)n1 | -
Cc1cnc(CCNC(=O)c2n[nH]c3ccccc23)n1C1CCCC1 | 3.2µM
SMILES | Pf Dd2 growth
CCn1nccc1C(=O)N1CCCn2ccnc2C1c1cnn(C)c1 (stereo not given) | -
CN(C)Cc1ccc(-c2cc(-c3ccc(=O)[nH]c3)c3cncn3c2)cc1 | -
COc1ccc(Nc2nc(C)nc(N)c2S(=O)(=O)c2ccccc2)cc1 | -
CCc1ccc(NC(=O)COc2ccc(-c3nnc4n3CCCC4)cc2)cc1 | 4µM
CC(C)(C)CC(=O)N[C@@H]1C=C(C(=O)NCCC(N)=O)C[C@@H](O)[C@@H]1O | -
CC1(C)[C@H](Cc2cc(COc3ccccc3)on2)C[C@@H]1NC(=O)Cc1ccccc1 | -
FC1CCN(Cc2cn(Cc3ccccc3)nc2-c2cc3ccccc3o2)CC1 | 7.9µM
O=S(=O)(c1cccc2c1OCCO2)N1CCCn2nc(CO)cc2C1 | -
CCc1ccc(CNC(=O)c2ccc(CSc3nc4ccncc4n3Cc3ccc(OC)cc3)cc2)cc1 | 12.6µM
CC1CCC2(CC1)OCC(C(=O)NCC1CCCO1)N2C(=O)c1cccc([N+](=O)[O-])c1 (stereo not given) | -
CC(C)c1ccc(OCC(=O)NCC(c2ccc(Cl)cc2)N2CCOCC2)cc1 (stereo not given) | 10µM
Cc1cc(C)n(CC(=O)N2C[C@@H](CO)[C@H](c3nc(C4CC4)no3)C2)n1 | -
c1ccc(-n2nnnc2N2CCCC(c3nccn3Cc3ccccn3)C2)cc1 (stereo not given) | -
Cc1ccc(CNC(=O)c2c(-c3ccc(F)cc3F)noc2C)o1 | -
COc1cccc(NC(=O)Nc2cc(-c3cn4cccnc4n3)ccc2OC)c1 | -
Cn1cc(-c2cc(=O)c3ccnc(NC4CCOCC4)c3o2)cn1 | -
O=C(NC1CCCC1)C1CCCN(c2nc(-c3ccccc3)nc3c2CCC3)C1 (stereo not given) | -
O=C1CC(c2ccc(C(F)(F)F)cc2)c2c(c3ccccc3oc2=O)O1 (stereo not given) | -
COc1ccccc1NC(=O)c1c(NC(=O)c2cccs2)sc2c1CCC(C(C)(C)C)C2 (stereo not given) | -
CCc1ccccc1NC(=O)C1CCC(CNS(=O)(=O)c2ccc3c(c2)CC(C)N3C(C)=O)CC1 (stereo not given) | -
COc1cccc(CNC(=O)CN2C(=O)COc3ccc(S(=O)(=O)N4CCCCCC4)cc32)c1 | -
COCCCNc1ncccc1-c1cc(-c2ccccc2)nc2c(C)noc12 | -
CCOC(=O)N1CCc2c(sc3c2c(=O)n(-c2ccc(CC)cc2)c(=O)n3CC(=O)c2ccc(F)cc2)C1 | 7.9µM
COCCN1CCCCC(CC(=O)Nc2ccc(N3CCOCC3)cc2)C1=O (stereo not given) | -
CC(=O)N1CCN(c2nc3c(s2)CC(C(=O)NC2CCCCC2)CC3)CC1 (stereo not given) | -
SMILES | Pf Dd2 growth
COc1cccc(C2C(C(=O)Nc3ccc(Cl)cc3)=C(C)Nc3c(C(=O)Nc4ccccc4)cnn32)c1OC (stereo not given) | 13µM
CCOc1ccc(-c2nc(CNC(=O)Nc3ccccc3)c(C)o2)cc1 | -
Cc1cc2oc(C(=O)Nc3sc4c(c3C(=O)NCc3ccco3)CCC4)cc(=O)c2cc1C | -
O=C(C[C@@H]1C[C@H]2O[C@H](CNCc3cnccc3Cl)[C@@H](O)[C@H]2O1)N1CCC(F)(F)C1 | -
COc1ccc(CNC(=O)c2cc3cn(C4CC4)cc3s2)cc1OC | -
O=C(NC(C(=O)N1CCCC1)C1CCN(C(=O)c2cccs2)CC1)c1ccc(F)cc1 (stereo not given) | -
COc1ccc(C(=O)N2CCC3(C2)C(=NC2CCCCC2)NC(=O)N3c2cccc(OC)c2)cc1 (stereo not given) | -
CCc1nc(-c2c3n(c(=O)n(CC(=O)NCc4ccc(OC)cc4)c2=O)CCCC3)no1 | -
Cc1ccc(CN2CCC(CNc3ncnc4onc(-c5ccc(Cl)cc5)c34)CC2)cc1 | 3.16µM
O=C(CCc1c[nH]c2ccccc12)NC1CCc2n[nH]c(=O)n2CC1 (stereo not given) | -
O=C(c1ccccc1)N1CC2(CCCN2C2COC2)Cc2ccccc21 (stereo not given) | -
O=C1COCCN1c1cc(-c2ccccc2Oc2ccccc2)cn2cncc12 | -
Cc1ccc(-c2noc([C@@H]3CCCN3C(=O)Cc3ccccc3Cl)n2)cc1 | -
O=S(=O)(NC1CCCc2nc(-c3ccccc3)ncc21)N1CCCC1 (stereo not given) | -
CCOc1ccccc1NC(=O)Cn1cccc1-c1nc(-c2ccc(F)cc2)no1 | 10µM
Cc1ccc(-c2cc(N3CCCN(C(=O)c4ccsc4)CC3)n[nH]2)cc1C | -
Cc1ccc(C(=O)Nc2cccc(-c3nc4cccnc4s3)c2C)cc1 | -
CCOCCCNC(=O)c1cc2c(-c3ccc(OC)c(OC)c3)nn(C)c2s1 | -
Cc1ccc(NC(=O)Nc2ccc(C)n(CC(=O)NC(C)(C)C)c2=O)cc1 | -
COc1ccccc1Cn1cnc2cccnc21 | -
CC1=C(C(N)=O)C(c2ccc(F)cc2)n2nc(-c3ccccc3Cl)nc2N1 (stereo not given) | -
Cc1ccc(CN(Cc2cccn2-c2nnc(N3CCCC3=O)s2)C(=O)Nc2cc(C)cc(C)c2)cc1 | 3.2µM
CCOCCCNC(=O)C(c1ccc(Cl)cc1)N(Cc1cccs1)C(=O)c1ccc(NC(C)=O)cc1 (stereo not given) | -
CCCCN1C(=O)c2[nH]nc(-c3ccccc3O)c2C1c1ccc(OCc2ccccc2)c(OC)c1 (stereo not given) | 11µM
CC[C@@H]1[C@@H](NC(=O)c2ccc(N3CCN(C)CC3)cc2)[C@@H]2CCO[C@H]12 | -

Bioassay records as filed in PubChem.
